Source: PubChem BioAssay
A selection: hits, their analogues and other compounds. The true share with any hit is near 5.7%.
DAX1 inh-1 = NR0B1 (DAX1) inhibition. HEK293 Gal4-DAX1 luciferase reporter, luminescence. P51843. inhibition, % at 6.75 µM. hit rate 0.99% among 340,000;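 active = inhibition above the mean over all tested compounds plus 3 SD, cut at about 4.2% in these data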;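 note: 0% = DAX1-transfected cells with DMSO and 100% = empty-vector control cells with DMSO; inhibition shows as a rise in luminescence from relieved DAX1 repression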
DAX1 inh-2 = inhibitors of DAX1 repression of SF-1 activated StAR promoter; inhibition, % at 6.8 µM; HEK293T StAR-luciferase reporter, SF-1/DAX-1 repression relief; hit rate 1.1% among 370,000;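 active = inhibition above the mean over all tested compounds plus 3 SD, cut at about 3.6% in these data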;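 note: 0% = DAX-1 cells with DMSO and 100% = cells lacking DAX-1 with DMSO; higher inhibition means more luminescence from relief of DAX-1 repression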
hgDAF-12 ag = agonists of H. glycines DAF-12 nuclear receptor | HEK293 GAL4-hgDAF12 UAS-luciferase reporter, agonist luminescence; normalized to butyrate control | activation, % at 6.8 µM | hit rate 1.8% among 370,000 | AID 687014;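 active = activation above a cutoff set at the mean of all screened compounds plus 3 SD, cut at about 10% in these data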;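 note: 0% = DMSO wells and 100% = sodium butyrate wells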
AHR act = human AHR activation | AHR-responsive luciferase reporter cells, luminescence | AID 2796 | P35869 | hit rate 2.5% among 320,000 | activation, % at 5 µM; in the data active = activation above about 47%;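 note: 0% = vehicle wells and 100% = reference agonist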
Target sequence (P35869 whole entry, looked up): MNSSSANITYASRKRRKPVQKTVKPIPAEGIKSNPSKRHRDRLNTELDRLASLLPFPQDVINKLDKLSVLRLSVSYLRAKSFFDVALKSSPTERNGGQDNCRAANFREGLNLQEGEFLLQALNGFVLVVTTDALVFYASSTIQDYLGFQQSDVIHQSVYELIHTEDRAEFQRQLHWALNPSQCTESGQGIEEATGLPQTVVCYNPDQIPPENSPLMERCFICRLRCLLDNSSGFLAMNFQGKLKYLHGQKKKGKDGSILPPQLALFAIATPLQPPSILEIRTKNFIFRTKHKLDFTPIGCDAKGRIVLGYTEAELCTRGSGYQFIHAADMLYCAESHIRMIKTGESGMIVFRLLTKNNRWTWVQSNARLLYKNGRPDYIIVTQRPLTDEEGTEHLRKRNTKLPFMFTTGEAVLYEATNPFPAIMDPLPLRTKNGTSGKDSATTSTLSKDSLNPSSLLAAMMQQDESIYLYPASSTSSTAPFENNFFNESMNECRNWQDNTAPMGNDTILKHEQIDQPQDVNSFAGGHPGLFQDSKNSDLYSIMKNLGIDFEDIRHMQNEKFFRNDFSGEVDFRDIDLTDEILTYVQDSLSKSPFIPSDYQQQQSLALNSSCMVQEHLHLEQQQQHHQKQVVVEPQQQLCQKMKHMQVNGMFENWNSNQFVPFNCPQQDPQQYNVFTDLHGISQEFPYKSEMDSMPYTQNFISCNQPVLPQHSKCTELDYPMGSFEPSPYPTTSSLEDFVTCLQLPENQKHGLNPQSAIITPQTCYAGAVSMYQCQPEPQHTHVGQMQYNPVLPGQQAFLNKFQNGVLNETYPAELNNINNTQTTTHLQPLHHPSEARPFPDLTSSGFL
ssDAF-12 act = activates DAF-12 receptor from parasite S. stercoralis | hit rate 1% among 370,000 | activation, % at 6.8 µM | HEK293 ssDAF-12/GRIP1 lit1-tk-luc reporter, luminescence; % of 3 µM dafachronic acid response;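 active = activation above the mean over all tested compounds plus 3 SD, cut at about 0.9% in these data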;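 note: 0% = DMSO-only wells and 100% = 3 µM delta7-dafachronic acid wells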
hcDAF-12 act = activators of H. contortus DAF-12 nuclear receptor; activation, % at 6.8 µM; HEK293 hcDAF-12 lit1-tk-luc reporter, luminescence; 0% DMSO, 100% Δ7-dafachronic acid; hit rate 1.4% among 370,000;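 active = activation above the mean of all tested compounds plus 3 SD, cut at about 5.5% in these data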;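 note: 100% = response to 3 µM Δ7-dafachronic acid high control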
AHR act confirm = human AHR activation, confirmation; hit rate 87% among 2,300; shares compounds with AHR act; human cells, AHR-responsive luciferase reporter, luminescence; AID 2845; activation, % at 9 µM; in the data active = activation above about 49%;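 note: HepG2 hepatoma cells carrying a DRE-driven firefly luciferase reporter; 0% = vehicle wells and 100% = reference agonist wells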
PXR act counter = counter-screen for AHR activators: human PXR activators | shares compounds with AHR act | cell-based PXR reporter, luciferase luminescence | activation, % at 11.6 µM | hit rate 88% among 2,300 | AID 434939; in the data active = activation above about 11%;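 note: human hepatoma DPX-2 cells expressing full-length human PXR; 0% = DMSO and 100% = reference agonist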
Starred values were filed as active, the others as inactive; x = not tested or not shown.

SMILES | DAX1 inh-1 | DAX1 inh-2 | hgDAF-12 ag | AHR act | ssDAF-12 act | hcDAF-12 act | others
NS(=O)(=O)c1ccc(NC(=O)COC(=O)CCc2ccc(S(=O)(=O)N3CCOCC3)cc2)cc1 | -0.3 | -0.6 | -1.2 | 1.9 | 0.0 | -0.7
Cn1ccsc1=NC(=O)c1ccc(S(C)(=O)=O)cc1 | 1.6 | 0.0 | 1.9 | -1.8 | -0.9 | -0.9
N#C/C(=C\c1ccc(N2CCCCC2)o1)C(=O)Nc1cccc(Br)c1 | 2.3 | 1.9 | 8.3 | 99.6* | 0.5 | 2.6 | AHR act confirm=72.0*;PXR act counter=13.4*
O=C1c2ccccc2NC(c2ccc3c(c2)OCO3)N1O (stereo not drawn) | 2.1 | 0.6 | 8.6 | 122.1* | 0.0 | 4.1 | AHR act confirm=133.5*;PXR act counter=24.7*
O=C1CC(N2CCC(c3nc4ccccc4o3)CC2)C(=O)N1 (stereo not drawn) | -0.7 | -0.4 | 0.3 | 10.4 | -0.9 | 0.6
C/C(=N\NC(=O)C1CC1)c1ccc(NC(=O)c2ccc(Br)o2)cc1 | x | 2.0 | 8.3 | 13.2 | -1.0 | 2.7
O=C(Nc1nc2ccc(S(=O)(=O)N3CCCCC3)cc2s1)c1cccnc1 | 1.4 | -1.0 | 1.9 | 0.6 | -1.3 | -1.0
COc1ccc(-c2coc3cc(O[C@@H]4O[C@H](CO)[C@@H](O)[C@H](O)[C@H]4O)ccc3c2=O)cc1 | 2.2 | 2.7 | 8.1 | 7.6 | -0.3 | 5.6
c1ccc(-c2csc(=Nc3cccnc3)n2CC2CCCO2)cc1 (stereo not drawn) | -1.0 | -0.4 | -2.1 | 80.4* | -1.7 | -3.5 | AHR act confirm=55.4*;PXR act counter=96.9*
S=C1NC(c2cccs2)=CC(c2ccc(Br)cc2)N1 (stereo not drawn) | 1.6 | -0.8 | 1.6 | 116.6* | -0.8 | 3.2 | AHR act confirm=111.4*;PXR act counter=59.5*
CC1=C[C@@H](C)[C@@H](c2ccccc2)OC1=O | -0.7 | -0.5 | -0.6 | -1.5 | -1.1 | -1.1
CS(=O)(=O)N(CC(=O)Nc1cccc([N+](=O)[O-])c1)c1ccccc1 | 1.9 | 0.0 | 2.2 | 90.2* | -0.2 | 0.1 | AHR act confirm=48.1*;PXR act counter=82.5*
CC(C)(C)C(=O)c1c(N)[nH]c(C(=O)c2ccccc2)c1-c1ccc([N+](=O)[O-])cc1 | x | 1.7 | 3.3 | x | -1.0 | 2.8
Cc1ccc2c(c1)[nH]c1c(N3CCN(Cc4ccccc4)CC3)ncnc12 | -3.6 | -3.5 | -10.8 | 25.6 | -3.2 | -5.4
Cc1[nH][nH]c(=O)c1N=Nc1ccc(Br)c(Cl)c1 | -1.5 | -0.3 | 0.1 | 85.3* | -1.3 | 1.3 | AHR act confirm=127.6*;PXR act counter=10.8*
CC1(C)ON=C(c2ccc(C(F)(F)F)cc2)NC1=O | x | 0.3 | 0.1 | x | -1.1 | -2.0
CN1C(=O)c2cccc(NC(=O)Cc3ccccc3)c2C1=O | -0.1 | 0.6 | 1.3 | 156.4* | -2.1 | -3.3 | AHR act confirm=51.1*;PXR act counter=14.1*
CN(C)C(/C=C/Nc1ccc(C#N)cc1)=C(C#N)C#N | 0.9 | -0.6 | -0.9 | 109.2* | -0.8 | -0.7 | AHR act confirm=101.9*;PXR act counter=25.1*
O=C(Nc1nccs1)c1sc2cc(Cl)ccc2c1Cl | 0.9 | 0.6 | 4.8 | 80.3* | 1.4* | 2.3 | AHR act confirm=110.0*;PXR act counter=18.1*
COc1ccccc1NC(=O)c1ccc2[nH]c(C)c(C)c2c1 | 2.5 | 1.0 | 10.5* | 113.5* | -0.4 | 3.3 | AHR act confirm=132.8*;PXR act counter=68.7*
Oc1cc(OCc2ccccc2)ccc1-c1[nH]ncc1-c1ccccc1 | 0.9 | -0.1 | -1.4 | 15.0 | -1.1 | -0.8
O=C(O)COc1ccc(/C=C/c2nc(-c3ccccc3O)n[nH]2)cc1 | 1.2 | 0.2 | 0.1 | 5.6 | -1.1 | 5.2
Cc1cccc(NC(=O)C2CCCN(c3cnccn3)C2)c1 (stereo not drawn) | 0.7 | -0.1 | 0.4 | 87.8* | -0.7 | -2.6 | AHR act confirm=70.4*;PXR act counter=31.6*
Clc1ccc(Nc2nnc(-c3ccc4c(c3)OCO4)o2)cc1 | x | 3.9* | 8.8 | x | -0.6 | 3.4
O=S1(=O)c2ccc(Br)cc2OC[C@@H](Cc2ccccc2)N1Cc1cn(CCC2OCCCO2)nn1 | x | -1.1 | 4.7 | x | -0.8 | 3.6
Cc1cccc2sc(NNC(=O)C3COc4ccccc4O3)nc12 (stereo not drawn) | -1.4 | -0.5 | 3.1 | 94.5* | -0.4 | 4.0 | AHR act confirm=41.0;PXR act counter=19.8*
O=C(CNC(=O)c1ccccc1)N/N=C/c1cn[nH]c1-c1ccccc1 | 0.0 | -0.2 | -0.1 | 145.9* | -0.6 | -1.1 | AHR act confirm=92.5*;PXR act counter=20.1*
